Experiment [1] can be described thus: ATG_TAL_CIS: Attagene CIS-FACTORIAL HepG2 Assay for human TAL Basal Promoter (AID 2282966; active = hit-call score of the fitted dose curve at least 0.9, where 1 is the maximum; inactive = score below 0.9;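 also: background control endpoint measuring basal TAL promoter reporter mRNA not a specific factor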). Particulars: HepG2 Attagene cis-factorial TAL promoter reporter; actives raise or lower the signal. The essentials:
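Background-control endpoint: basal TAL promoter reporter transcripts in transiently transfected HepG2, measured 24 h after dosing. Read-out by RT-PCR with fluorescent primer extension and capillary electrophoresis; gain or loss of signal fitted relative to DMSO.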

Experiment [2] can be described thus: ATG_TGFb_CIS: Attagene CIS-FACTORIAL HepG2 Assay for human Transforming Growth Factor (TGF) (AID 2282967; active = hit-call score of the fitted dose curve at least 0.9, where 1 is the maximum; inactive = score below 0.9). As to conditions: HepG2 Attagene CIS TGFb reporter, mRNA transcription; actives raise or lower the signal. The essentials: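 Multiplexed cis-reporter HepG2 system, 24 h treatment; mRNA induction read by fluorescence after RT-PCR and CE; DMSO negative control, bidirectional curve fitting.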

The target in experiment [3] is Estrogen receptor (Homo sapiens) (UniProt P03372). Nature of the experiment: ATG_ERa_TRANS: Attagene TRANS-FACTORIAL HepG2 Assay for human Estrogen Receptor alpha (ERa) (AID 2282970). Particulars: HepG2 Attagene TRANS ERa GAL4 reporter, mRNA. The essentials:
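Reporter transcripts were measured 24 h after dosing by RT-PCR with fluorescent primer extension and capillary electrophoresis. The system is transiently transfected HepG2 expressing exogenous NR-Gal4 chimeras driving GAL4-UAS reporters; DMSO is the baseline.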

The target of experiment [4] is X-box-binding protein 1 (Homo sapiens) (UniProt P17861). Nature of the experiment: ATG_Xbp1_CIS: Attagene CIS-FACTORIAL HepG2 Assay for human X-box Binding Protein 1 (XBP1) (AID 2282972; active = hit-call score of the fitted dose curve at least 0.9, where 1 is the maximum; inactive = score below 0.9). Particulars: HepG2 XBP1 cis-element reporter, Attagene multiplex; actives raise or lower the signal. The essentials: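 Multiplexed cis-reporter readout in transfected HepG2 liver cells. Exposure lasted 24 hours. Activity in either direction was fitted against DMSO as negative control and baseline.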

A short description of experiment [5]: ATG_M_19_TRANS: Attagene TRANS-FACTORIAL HepG2 Assay for M19 Transcription Factor (Internal Marker) (AID 2282974). As to conditions: HepG2 Attagene TRANS-FACTORIAL M19 internal marker reporter. The procedure, abridged: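 Multiplexed TRANS format: HepG2 liver cells bearing transient GAL4-UAS reporter units, chemical treatment 24 h, reporter transcripts quantified by RT-PCR plus capillary electrophoresis. DMSO defines baseline.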

Experiment [6] addresses Estrogen-related receptor gamma (Homo sapiens) (UniProt P62508). Nature of the experiment: ATG_ERRg_TRANS: Attagene TRANS-FACTORIAL HepG2 Assay for human Estrogen-Related Receptor gamma (ERRg) (AID 2282977).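 Also: hits increase reporter signal over DMSO so potencies reflect activators.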 Particulars: HepG2 Attagene TRANS reporter, ERRg transactivation. The essentials:
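Exogenous NR-Gal4 chimera activity measured as reporter transcript induction after 24 h in transiently transfected HepG2 cells. RNA reverse-transcribed, PCR-amplified, 6-FAM-labelled and resolved by capillary electrophoresis; increase over DMSO baseline.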

The target in experiment [7] is Bile acid receptor (Homo sapiens) (UniProt Q96RI1). Nature of the experiment: ATG_FXR_TRANS: Attagene TRANS-FACTORIAL HepG2 Assay for Farnesoid X Receptor (FXR) (AID 2282979).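 Also: hits raise reporter mRNA above DMSO so AC50 marks FXR activation.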 As to conditions: HepG2 Attagene TRANS FXR-GAL4 reporter transcription. The procedure, abridged: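 Reporter transcripts from transfected HepG2 cells were measured 24 h after dosing, using RT-PCR with capillary electrophoresis of 6-FAM-labelled fragments. The read-out reflects activity of exogenous FXR-Gal4 chimera on GAL4-UAS units, with induction relative to DMSO.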

For experiment [8], the target named is Oxysterols receptor LXR-alpha (Homo sapiens) (UniProt Q13133). Nature of the experiment: ATG_LXRa_TRANS: Attagene TRANS-FACTORIAL HepG2 Assay for human Liver X Receptor alpha (LXRa) (AID 2282980). Particulars: HepG2 Attagene TRANS reporter, LXRa transactivation. The essentials: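 Chemical-induced reporter mRNA measured by RT-PCR with fluorescent labelling and capillary electrophoresis after 24 h dosing of transiently transfected HepG2 cells expressing exogenous NR-Gal4 chimeras; increases scored against DMSO baseline.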

Experiment [9] deals with Oxysterols receptor LXR-beta (Homo sapiens) (UniProt P55055). The experiment can be described thus: ATG_LXRb_TRANS: Attagene TRANS-FACTORIAL HepG2 Assay for human Liver X Receptor beta (LXRb) (AID 2282981). Particulars: HepG2 Attagene TRANS GAL4-LXRb reporter, mRNA. The procedure, abridged:
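Multiplexed reporter assay, HepG2, 24 h dosing. Fluorescence of labelled RT-PCR products after capillary electrophoresis gives transcript level; positive fitting direction relative to DMSO.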

For experiment [10], the target named is Hepatocyte nuclear factor 4-alpha (Homo sapiens) (UniProt P41235). The experiment can be described thus: ATG_HNF4a_TRANS: Attagene TRANS-FACTORIAL HepG2 Assay for human Hepatocyte Nuclear Factor 4 alpha (HNF4a) (AID 2282982). Particulars: HepG2 HNF4a transactivation reporter, mRNA readout. The essentials:
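Endpoint reflects transcriptional activation of a GAL4-UAS reporter by an HNF4a-GAL4 chimera in transfected HepG2 cells, 24 h post-dosing. Fluorescence from RT-PCR products separated by capillary electrophoresis; DMSO baseline.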

The nature of experiment [11]: ATG_M_06_TRANS: Attagene TRANS-FACTORIAL HepG2 Assay for M06 Transcription Factor (Internal Marker) (AID 2282983). Particulars: HepG2 Attagene TRANS M06 internal marker reporter. The essentials: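 Background-control reporter readout: after 24 h chemical exposure of transiently transfected HepG2 (GAL4-UAS reporter units), mRNA quantified by RT-PCR with fluorescent labeling and capillary electrophoresis. Gain-of-signal fitting against DMSO baseline.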

Experiment [12] has as its target Nuclear receptor subfamily 4 group A member 2 (Homo sapiens) (UniProt P43354). Nature of the experiment: ATG_NURR1_TRANS: Attagene TRANS-FACTORIAL HepG2 Assay for human Nuclear Receptor Related Protein 1 (NURR1) (AID 2282985). Particulars: HepG2 Attagene TRANS reporter, mRNA readout. The procedure, abridged: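 Endpoint: reporter mRNA increase relative to DMSO. HepG2 cells transfected with reporter units, treated 24 h; RNA processed by RT-PCR, labelling, HpaI digestion and capillary electrophoresis.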

The target in experiment [13] is Transcriptional activator Myb (Homo sapiens) (UniProt P10242). The experiment can be described thus: ATG_Myb_CIS: Attagene CIS-FACTORIAL HepG2 Assay for human Myeloblastosis (Myb) Proto-Oncogene Transcription Factor (AID 2282986; active = hit-call score of the fitted dose curve at least 0.9, where 1 is the maximum; inactive = score below 0.9). Particulars: HepG2 Attagene CIS-FACTORIAL Myb reporter transcription; actives raise or lower the signal. The procedure, abridged: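 Using HepG2 liver cells bearing transiently transfected cis-promoter reporter constructs, the assay measures induction or loss of reporter mRNA after 24 hours of dosing. Detection used fluorescently labeled RT-PCR products separated by capillary electrophoresis.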

Experiment [14] has as its target Nuclear respiratory factor 1 (Homo sapiens) (UniProt Q16656). The experiment can be described thus: ATG_NRF1_CIS: Attagene CIS-FACTORIAL HepG2 Assay for human Nuclear Respiratory Factor 1 (NRF1) Orphan Gene (AID 2282987; active = hit-call score of the fitted dose curve at least 0.9, where 1 is the maximum; inactive = score below 0.9). As to conditions: HepG2 NRF1 cis-element reporter, Attagene multiplex; actives raise or lower the signal. The procedure, abridged:
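Reporter mRNA induction or loss in HepG2 cells after 24 h dosing; cis-regulated reporter constructs report endogenous transcription-factor activity. Quantified by RT-PCR/capillary electrophoresis fluorescence, DMSO-referenced.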

Experiment [15] in a line: ATG_VDRE_CIS: Attagene CIS-FACTORIAL HepG2 Assay for human Vitamin D Receptor Element (VDRE) (AID 2282968; active = hit-call score of the fitted dose curve at least 0.9, where 1 is the maximum; inactive = score below 0.9). As to conditions: HepG2 VDRE cis-reporter transcription, actives raise or lower the signal. The essentials:
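Compounds were applied for 24 h to HepG2 cells transfected with promoter-regulated reporter units. Total RNA was reverse-transcribed, and reporter amplicons were fluorescently labelled and sized by capillary electrophoresis.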

Experiment [16] in a line: ATG_GAL4_TRANS: Attagene TRANS-FACTORIAL HepG2 Assay for GAL4 (Internal Marker) (AID 2282976). As to conditions: HepG2 Attagene TRANS GAL4 internal marker reporter. The procedure, abridged: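 In transfected human HepG2 liver cells dosed 24 h, GAL4 reporter mRNA serves as a baseline marker. Detection by RT-PCR with fluorescent capillary electrophoresis, activity fitted upward relative to DMSO.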

The target of experiment [17] is Glucocorticoid receptor (Homo sapiens) (UniProt P04150). Nature of the experiment: ATG_GR_TRANS: Attagene TRANS-FACTORIAL HepG2 Assay for human Glucocorticoid Receptor (GR) (AID 2282978).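 Also: activators score as hits since higher reporter transcript over DMSO is fitted.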 Particulars: HepG2 Attagene TRANS GR reporter, mRNA transcription. The procedure, abridged: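 Transiently transfected HepG2 cells express chimeric NR-GAL4 proteins acting on GAL4-UAS reporter units. Compounds are applied for 24 h. mRNA induction over DMSO is measured by capillary electrophoresis.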

Experiment [18] is described as follows: ATG_M_32_TRANS: Attagene TRANS-FACTORIAL HepG2 Assay for M32 Transcription Factor (Internal Marker) (AID 2282984). As to conditions: HepG2 Attagene TRANS M32 internal marker reporter. The procedure, abridged:
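Internal-marker readout from a multiplexed transcription reporter panel. HepG2 cells were transfected with GAL4-UAS reporter units, treated 24 hours, and reporter transcript levels determined by fluorescence after RT-PCR and capillary separation.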

For experiment [19], the target named is Nuclear receptor subfamily 1 group I member 3 (Homo sapiens) (UniProt Q14994). The experiment can be described thus: ATG_CAR_TRANS: Attagene TRANS-FACTORIAL HepG2 Assay for human Constitutive Androstane Receptor (CAR) (AID 2282969).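 Also: activators raise reporter mRNA above DMSO so AC50 marks induction.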 Particulars: HepG2 Attagene TRANS-FACTORIAL CAR reporter. The procedure, abridged: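 Transiently transfected HepG2, multiplex TRANS reporters (CAR-Gal4 chimera driving GAL4-UAS reporter). 24 h dosing. Readout: reporter transcript by RT-PCR + capillary electrophoresis, fluorescence intensity; positive direction vs DMSO.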

Inconclusive results are not listed. The source made the active and inactive calls. The calls were made as follows, unless noted: active = hit-call score of the fitted dose curve at least 0.9, where 1 is the maximum; inconclusive = response in the unintended direction; inactive = score below 0.9.

Oxysterols receptor LXR-beta (Homo sapiens), sequence (P55055 whole entry, looked up, the tested form may be a part): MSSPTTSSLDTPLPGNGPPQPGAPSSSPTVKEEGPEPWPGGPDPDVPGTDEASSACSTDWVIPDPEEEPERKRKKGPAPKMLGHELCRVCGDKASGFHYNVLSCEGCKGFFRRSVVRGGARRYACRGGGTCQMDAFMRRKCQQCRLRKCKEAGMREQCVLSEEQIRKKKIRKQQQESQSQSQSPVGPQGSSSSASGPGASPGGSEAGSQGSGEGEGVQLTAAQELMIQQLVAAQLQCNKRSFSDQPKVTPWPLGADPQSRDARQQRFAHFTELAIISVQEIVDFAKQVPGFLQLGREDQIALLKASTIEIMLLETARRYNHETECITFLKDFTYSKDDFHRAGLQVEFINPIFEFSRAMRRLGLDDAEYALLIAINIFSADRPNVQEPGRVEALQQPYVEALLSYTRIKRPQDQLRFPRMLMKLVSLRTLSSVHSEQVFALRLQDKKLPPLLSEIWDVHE
Estrogen receptor (Homo sapiens), sequence (P03372 whole entry, looked up, the tested form may be a part): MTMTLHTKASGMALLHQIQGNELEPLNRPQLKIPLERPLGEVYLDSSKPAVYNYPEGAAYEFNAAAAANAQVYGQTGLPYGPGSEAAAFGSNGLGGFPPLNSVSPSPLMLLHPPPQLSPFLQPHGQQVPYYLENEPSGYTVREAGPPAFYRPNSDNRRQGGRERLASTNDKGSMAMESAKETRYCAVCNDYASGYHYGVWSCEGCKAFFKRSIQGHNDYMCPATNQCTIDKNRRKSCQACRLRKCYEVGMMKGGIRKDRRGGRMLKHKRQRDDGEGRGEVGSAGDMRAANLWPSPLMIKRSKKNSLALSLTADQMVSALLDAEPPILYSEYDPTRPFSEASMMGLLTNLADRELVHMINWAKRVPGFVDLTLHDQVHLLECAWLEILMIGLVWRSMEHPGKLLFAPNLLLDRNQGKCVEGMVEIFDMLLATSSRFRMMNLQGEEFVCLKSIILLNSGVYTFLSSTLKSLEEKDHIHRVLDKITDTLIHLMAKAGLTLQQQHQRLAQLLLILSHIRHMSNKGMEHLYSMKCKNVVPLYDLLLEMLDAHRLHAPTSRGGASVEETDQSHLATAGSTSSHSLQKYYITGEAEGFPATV
Nuclear receptor subfamily 1 group I member 3 (Homo sapiens), sequence (Q14994 whole entry, looked up, the tested form may be a part): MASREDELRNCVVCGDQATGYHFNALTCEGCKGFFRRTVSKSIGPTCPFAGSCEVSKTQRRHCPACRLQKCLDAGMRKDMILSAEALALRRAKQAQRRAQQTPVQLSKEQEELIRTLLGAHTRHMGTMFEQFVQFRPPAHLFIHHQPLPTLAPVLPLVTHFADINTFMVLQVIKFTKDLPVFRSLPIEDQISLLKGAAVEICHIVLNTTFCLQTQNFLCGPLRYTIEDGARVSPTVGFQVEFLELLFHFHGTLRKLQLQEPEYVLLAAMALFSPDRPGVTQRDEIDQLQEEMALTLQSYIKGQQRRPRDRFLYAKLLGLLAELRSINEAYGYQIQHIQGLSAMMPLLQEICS
Nuclear respiratory factor 1 (Homo sapiens), sequence (Q16656 whole entry, looked up): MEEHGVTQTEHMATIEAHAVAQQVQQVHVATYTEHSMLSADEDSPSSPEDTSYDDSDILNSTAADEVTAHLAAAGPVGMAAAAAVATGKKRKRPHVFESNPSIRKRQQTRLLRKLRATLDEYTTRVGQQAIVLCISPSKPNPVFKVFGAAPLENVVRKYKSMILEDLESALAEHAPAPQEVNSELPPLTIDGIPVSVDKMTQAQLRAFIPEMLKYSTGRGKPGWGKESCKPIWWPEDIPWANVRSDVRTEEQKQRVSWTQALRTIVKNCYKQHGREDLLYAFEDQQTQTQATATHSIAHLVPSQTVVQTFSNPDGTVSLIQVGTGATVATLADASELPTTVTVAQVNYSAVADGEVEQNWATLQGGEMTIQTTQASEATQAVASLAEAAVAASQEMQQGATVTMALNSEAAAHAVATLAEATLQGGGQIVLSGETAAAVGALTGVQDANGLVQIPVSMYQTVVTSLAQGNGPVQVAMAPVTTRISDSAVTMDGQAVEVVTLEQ
X-box-binding protein 1 (Homo sapiens), sequence (P17861 whole entry, looked up): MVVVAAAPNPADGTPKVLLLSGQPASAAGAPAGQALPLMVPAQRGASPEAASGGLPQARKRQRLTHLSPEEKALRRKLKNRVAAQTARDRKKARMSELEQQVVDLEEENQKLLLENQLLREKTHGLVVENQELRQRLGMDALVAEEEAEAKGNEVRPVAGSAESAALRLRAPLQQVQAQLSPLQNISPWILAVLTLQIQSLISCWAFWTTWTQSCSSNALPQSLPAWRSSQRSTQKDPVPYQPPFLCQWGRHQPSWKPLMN
Glucocorticoid receptor (Homo sapiens), sequence (P04150 whole entry, looked up, the tested form may be a part): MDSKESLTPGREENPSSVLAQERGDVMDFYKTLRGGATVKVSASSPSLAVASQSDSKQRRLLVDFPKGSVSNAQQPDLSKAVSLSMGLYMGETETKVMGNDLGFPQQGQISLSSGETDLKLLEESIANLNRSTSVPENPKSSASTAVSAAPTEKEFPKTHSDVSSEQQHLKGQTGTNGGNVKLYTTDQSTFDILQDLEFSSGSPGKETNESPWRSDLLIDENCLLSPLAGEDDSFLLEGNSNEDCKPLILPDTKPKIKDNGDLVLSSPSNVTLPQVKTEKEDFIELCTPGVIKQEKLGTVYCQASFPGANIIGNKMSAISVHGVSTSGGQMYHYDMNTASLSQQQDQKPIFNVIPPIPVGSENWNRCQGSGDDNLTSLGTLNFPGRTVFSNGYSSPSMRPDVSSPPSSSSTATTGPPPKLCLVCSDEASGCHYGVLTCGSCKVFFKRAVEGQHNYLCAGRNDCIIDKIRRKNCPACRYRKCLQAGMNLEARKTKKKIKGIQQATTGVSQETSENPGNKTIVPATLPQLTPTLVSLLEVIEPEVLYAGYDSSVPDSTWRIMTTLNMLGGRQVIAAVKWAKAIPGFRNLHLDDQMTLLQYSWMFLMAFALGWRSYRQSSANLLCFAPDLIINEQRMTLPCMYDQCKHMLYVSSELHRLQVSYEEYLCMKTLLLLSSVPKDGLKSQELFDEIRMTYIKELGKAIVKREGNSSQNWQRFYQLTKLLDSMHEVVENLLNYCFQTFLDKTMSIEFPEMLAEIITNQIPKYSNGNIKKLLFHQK
Hepatocyte nuclear factor 4-alpha (Homo sapiens), sequence (P41235 whole entry, looked up, the tested form may be a part): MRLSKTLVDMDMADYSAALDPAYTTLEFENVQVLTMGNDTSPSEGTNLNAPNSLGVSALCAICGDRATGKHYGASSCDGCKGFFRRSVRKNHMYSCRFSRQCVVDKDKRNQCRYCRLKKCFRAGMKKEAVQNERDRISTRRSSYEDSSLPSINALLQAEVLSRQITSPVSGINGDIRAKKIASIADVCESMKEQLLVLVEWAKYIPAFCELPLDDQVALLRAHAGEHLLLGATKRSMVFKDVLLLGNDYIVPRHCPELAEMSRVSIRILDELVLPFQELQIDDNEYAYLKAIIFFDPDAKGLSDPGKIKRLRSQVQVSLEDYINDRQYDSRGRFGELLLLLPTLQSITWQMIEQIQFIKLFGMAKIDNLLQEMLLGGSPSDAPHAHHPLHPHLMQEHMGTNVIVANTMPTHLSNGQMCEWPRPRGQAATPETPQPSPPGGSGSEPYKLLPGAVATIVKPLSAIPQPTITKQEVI
Nuclear receptor subfamily 4 group A member 2 (Homo sapiens), sequence (P43354 whole entry, looked up): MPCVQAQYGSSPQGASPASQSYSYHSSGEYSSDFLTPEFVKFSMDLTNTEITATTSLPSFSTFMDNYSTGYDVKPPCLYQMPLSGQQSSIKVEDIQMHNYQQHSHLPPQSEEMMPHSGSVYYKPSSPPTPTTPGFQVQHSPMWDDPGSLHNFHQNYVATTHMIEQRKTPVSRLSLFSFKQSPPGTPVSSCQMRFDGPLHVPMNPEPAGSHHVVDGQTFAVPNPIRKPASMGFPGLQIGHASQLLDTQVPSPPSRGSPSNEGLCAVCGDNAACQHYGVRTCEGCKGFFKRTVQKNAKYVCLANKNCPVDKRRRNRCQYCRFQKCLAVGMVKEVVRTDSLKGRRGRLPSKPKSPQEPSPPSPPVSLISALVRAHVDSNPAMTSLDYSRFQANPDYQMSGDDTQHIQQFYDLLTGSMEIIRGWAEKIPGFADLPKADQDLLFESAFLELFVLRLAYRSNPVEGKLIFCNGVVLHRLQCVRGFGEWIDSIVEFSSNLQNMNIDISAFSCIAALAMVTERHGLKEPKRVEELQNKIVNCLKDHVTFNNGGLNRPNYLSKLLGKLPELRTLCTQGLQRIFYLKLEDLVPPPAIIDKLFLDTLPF
Transcriptional activator Myb (Homo sapiens), sequence (P10242 whole entry, looked up): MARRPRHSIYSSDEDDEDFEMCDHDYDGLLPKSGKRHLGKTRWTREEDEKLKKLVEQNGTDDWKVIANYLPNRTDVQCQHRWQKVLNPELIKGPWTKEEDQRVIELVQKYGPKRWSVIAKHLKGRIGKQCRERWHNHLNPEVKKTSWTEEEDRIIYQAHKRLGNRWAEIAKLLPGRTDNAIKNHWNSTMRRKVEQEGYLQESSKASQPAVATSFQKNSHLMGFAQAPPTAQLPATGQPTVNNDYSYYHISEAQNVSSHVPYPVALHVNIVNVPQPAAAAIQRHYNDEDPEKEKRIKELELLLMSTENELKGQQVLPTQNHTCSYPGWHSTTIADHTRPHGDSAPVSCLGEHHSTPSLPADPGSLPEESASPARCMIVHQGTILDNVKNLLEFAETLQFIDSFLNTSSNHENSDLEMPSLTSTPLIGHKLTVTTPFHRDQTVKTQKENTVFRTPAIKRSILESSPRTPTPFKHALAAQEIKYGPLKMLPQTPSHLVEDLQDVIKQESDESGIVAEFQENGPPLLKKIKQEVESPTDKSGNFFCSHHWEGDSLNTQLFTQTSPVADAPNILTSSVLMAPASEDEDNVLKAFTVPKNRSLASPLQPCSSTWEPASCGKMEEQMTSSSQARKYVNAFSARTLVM

For orientation: AC50 means the midpoint of the concentration-response curve, whichever way the signal moves. Turning to `CC(C)C(=O)Nc1ccc([N+](=O)[O-])c(C(F)(F)F)c1`, the call in [1], in experiment [2], in experiment [3], in [5], in experiment [6] and in [7] was inactive. The outcome in [8], in [9], in experiment [10], in experiment [11], in experiment [13] and in experiment [14] was inactive. For the same compound, the values for the AC50 in [4] and in [12] were 27 µM (active) and 43.5 µM (active), respectively.

Consider `CC[C@H](C)C(=O)O[C@H]1C[C@H](O)C=C2C=C[C@H](C)[C@H](CC[C@@H](O)C[C@@H](O)CC(=O)O)[C@H]21`, for which the compound was classed as inactive in experiment [1], in [2], in [15], in [4], in experiment [16] and in experiment [17]. In addition, the outcome in experiment [9], in [10], in experiment [11] and in experiment [13] was inactive.

Take `Cn1cc[nH]c1=S`: the call in [1], in experiment [2], in experiment [15], in experiment [4], in [16] and in [11] was inactive. Further, the result in experiment [18], in experiment [12], in experiment [13] and in experiment [14] was inactive.

On to `NC(=O)NN=Cc1ccc([N+](=O)[O-])o1`, for which the outcome in [1], in experiment [2], in experiment [15], in experiment [4], in experiment [17] and in [10] was inactive. Also, the compound was classed as inactive in experiment [11], in experiment [12] and in experiment [13].

In the case of `CCCCOC(=O)c1ccccc1`, the result in experiment [1], in experiment [2], in [15], in experiment [4], in experiment [9] and in [11] was inactive. Moreover, the compound was classed as inactive in [12], in [13] and in experiment [14].

Take `Cn1c(=O)c2[nH]cnc2n(C)c1=O`: the result in experiment [1], in [2], in experiment [3], in experiment [4], in experiment [5] and in experiment [7] was inactive. The call in experiment [10], in [18], in experiment [12] and in [13] was inactive.

Turning to `CCOC(N)=O`, the compound was classed as inactive in [1], in [2], in experiment [3], in [4], in [16] and in [11]. Further, the compound was called inactive in experiment [18] and in experiment [13].

In the case of `CCCCN1C(=O)[C@@H]([C@H](O)C2CCCCC2)NC(=O)C12CCN(Cc1ccc(Oc3ccc(C(=O)O)cc3)cc1)CC2`, the concentration at half-maximal activity (AC50) in [1] was 21.9 µM (active). Also, the compound was called inactive in [2], in experiment [3], in experiment [4], in experiment [16], in [11] and in experiment [18]. For the same compound, the call in experiment [13] was inactive.

`C=CN1CCCC1=O`: the compound was called inactive in experiment [1], in experiment [2], in experiment [19], in experiment [3], in experiment [4] and in experiment [9]. Also, the compound was called inactive in experiment [11], in experiment [12], in [13] and in experiment [14].

As for `O=S1(=O)CCCO1`, the call in experiment [1], in experiment [2], in [15], in experiment [4], in [16] and in [10] was inactive. In addition, the compound was called inactive in experiment [11], in experiment [18] and in experiment [13].

For the compound `CC(=O)c1ccccc1`, the call in [1], in experiment [2], in experiment [19], in experiment [3], in experiment [4] and in [5] was inactive. In addition, the compound was classed as inactive in [16], in experiment [9], in experiment [10], in experiment [13] and in experiment [14].

As for `CCc1cccc(CC)c1N`, the result in experiment [1], in [2], in experiment [19], in [3], in experiment [4] and in experiment [16] was inactive. Moreover, the call in experiment [17], in experiment [10], in [11], in [12], in experiment [13] and in [14] was inactive.

For the origin of these results see PubChem BioAssay (EPA / NIEHS).
